PubChem BioAssay
Records with an inconclusive call do not appear. Activity calls are given as the source filed them.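 The calls were made as follows, unless noted: active = viability at or below 30% in both replicate assays; inconclusive = viability at or below 30% in just one of the two assays; inactive = the rest.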

How the values were obtained:
[1] = reducers of endogenous Her2 protein level, primary screen, SKBR3 breast tumor cells, AlphaScreen, ATP viability (AID 461;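 active = Her2 level under about 52% in both replicate screens, with viability over 70% of control, limit read from the data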;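 as to Her2 level: lower value means less Her2 protein in the cells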;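 as to viability: percent of carrier control wells set as 100% viability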); details: 18-24 h, measured here: SKBR3 viability, ATP luminescence, at 10 µM
[2] = molecular target: Receptor tyrosine-protein kinase erbB-2 (Homo sapiens) (UniProt P04626); assay: as above; details: 18-24 h, at 10 µM, stronger effect = lower value
Receptor tyrosine-protein kinase erbB-2 (Homo sapiens), sequence (P04626 whole entry, looked up): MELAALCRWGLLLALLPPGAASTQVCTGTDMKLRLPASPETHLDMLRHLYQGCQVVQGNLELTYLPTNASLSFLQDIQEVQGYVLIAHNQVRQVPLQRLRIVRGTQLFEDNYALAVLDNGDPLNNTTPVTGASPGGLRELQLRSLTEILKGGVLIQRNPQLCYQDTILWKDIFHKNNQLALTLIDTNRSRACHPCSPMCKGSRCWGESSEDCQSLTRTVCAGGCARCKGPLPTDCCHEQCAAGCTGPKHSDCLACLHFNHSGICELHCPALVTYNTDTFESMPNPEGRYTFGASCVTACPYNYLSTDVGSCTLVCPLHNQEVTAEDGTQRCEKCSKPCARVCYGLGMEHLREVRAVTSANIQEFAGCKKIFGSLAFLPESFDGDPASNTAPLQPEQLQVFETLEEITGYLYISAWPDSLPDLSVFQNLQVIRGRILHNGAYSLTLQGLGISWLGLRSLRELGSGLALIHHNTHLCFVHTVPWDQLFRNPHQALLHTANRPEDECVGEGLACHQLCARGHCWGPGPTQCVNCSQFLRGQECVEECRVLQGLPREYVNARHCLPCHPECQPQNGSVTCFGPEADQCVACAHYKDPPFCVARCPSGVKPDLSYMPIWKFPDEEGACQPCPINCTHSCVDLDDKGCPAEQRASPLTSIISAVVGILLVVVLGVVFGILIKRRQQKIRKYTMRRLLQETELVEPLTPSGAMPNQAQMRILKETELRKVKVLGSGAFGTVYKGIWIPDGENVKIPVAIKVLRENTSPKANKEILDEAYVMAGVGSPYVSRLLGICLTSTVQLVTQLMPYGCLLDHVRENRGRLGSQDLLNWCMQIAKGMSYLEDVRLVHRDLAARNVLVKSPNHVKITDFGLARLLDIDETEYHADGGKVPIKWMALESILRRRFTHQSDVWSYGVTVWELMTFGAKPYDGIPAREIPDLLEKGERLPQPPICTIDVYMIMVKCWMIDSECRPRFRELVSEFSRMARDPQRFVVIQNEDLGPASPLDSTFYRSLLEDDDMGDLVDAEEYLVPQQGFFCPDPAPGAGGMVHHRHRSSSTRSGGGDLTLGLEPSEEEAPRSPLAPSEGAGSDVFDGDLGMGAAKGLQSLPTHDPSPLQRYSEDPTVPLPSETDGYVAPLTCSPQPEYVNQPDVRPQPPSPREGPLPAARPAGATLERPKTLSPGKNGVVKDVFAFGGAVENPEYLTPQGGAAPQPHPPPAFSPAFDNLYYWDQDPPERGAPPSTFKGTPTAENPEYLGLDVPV

[3] = SK-BR-3 cell growth inhibitors, pilot screen, 24 h, human (AID 572;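 active = viability at or below 10% of carrier control in both of two separate runs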;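 also: compound exposure lasted between 18 and 24 h rather than exactly 24 h; 100% = carrier-treated control wells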); details: SK-BR-3 viability, CellTiter-Glo luminescence, at 10 µM, stronger effect = lower value
[4] = HUVEC growth inhibition – cell-based, human, primary screen (AID 575); details: HUVEC proliferation, CellTiter-Glo luminescence, 72 h; at 10 µM; stronger effect = lower value;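 also: 100% = median of untreated cell wells with 0.1% DMSO on each plate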
[5] = growth inhibitors of H69AR lung tumor, primary screen, human, duplicate replicates (AID 580;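 active = viability at or under a set limit in both replicates, limit being median viability minus 3 SD, cut at about 48% in these data, passing the limit was not always enough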;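 also: 100% = mean luminescence of untreated wells and 0% = no signal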); details: H69AR lung tumor cells viability, ATP luminescence, 72 h; at 10 µM; stronger effect = lower value
[6] = reversal of MRP1-mediated doxorubicin resistance, pilot screen, H69AR cells, doxorubicin co-treatment (AID 601;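 active = viability loss from added drug above about 55%, and viability with drug at most 40%, in both replicates, limit read from the data, passing the limit was not always enough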); details: CellTiter-Glo, 72 h, at 10 µM; for differential viability (reversal): stronger effect = higher value
[7] = 384-well plate pilot, post-Golgi transport modulator project, inhibition of yeast transport mutant growth (AID 636; in the data active = inhibition above about 31%); details: absorbance 615 nm, about 18 h, stronger effect = higher value
[8] = growth suppression of yeast trafficking mutant, preliminary HTS, modulators of trafficking downstream of Golgi apparatus project, 1536-format plate, OD 615 nm (AID 637; in the data active = inhibition above about 30%); details: yeast transport mutant growth, absorbance 615 nm, 18 h; stronger effect = higher value
[9] = OD615 S. cerevisiae growth inhibition, permissive medium, pilot counter-assay, permissive growth control for S. cerevisiae lifespan shortening project (AID 705;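 active = growth inhibition above 25% in both replicates, a cutoff set 3 SD above the mean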); details: OD615, 24 h, at 10 µM, stronger effect = higher value
[10] = Restrictive medium S. cerevisiae growth inhibition, OD615, pilot screen of yeast lifespan reduction project, restrictive growth control (AID 706;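 active = growth inhibition above a set limit, 3 SD over mean compound inhibition, in both replicates, cut at about 43% in these data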;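 also: modified DeaD lifespan yeast strain shifted to restrictive glucose medium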); details: OD615, 48 h, at 10 µM, stronger effect = higher value
[11] = viability gain of MRP-1-high H69AR cells under doxorubicin, pilot screen, MRP-1 activator project, CellTiter-Glo, duplicate (AID 807;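 active = viability increase at or above a cutoff of the median across tested compounds plus 3 SD, cut at about 8.5% in these data, passing the limit was not always enough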;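 also: compound pretreatment 18-22 h then 72 h combined with doxorubicin; 0% = doxorubicin alone and 100% = vehicle without doxorubicin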); details: H69AR viability with doxorubicin, CellTiter-Glo luminescence; at 10 µM; stronger effect = higher value
[12] = growth suppression of PTEN-deleted HCT116, pilot screen, cell-based, HCT116 clonal line, CellTiter-Glo (AID 824;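 active = viability at or below 27.92% in each of two runs, the all-compound median minus 4 SD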;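 also: 0% = 20 µM Hyamine control and 100% = vehicle cell control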); details: 60 h, at 10 µM, stronger effect = lower value
[13] = inhibitors of the yeast RAM network, pilot screen, dse1pr::URA3 reporter, 5-FOA selection (AID 869;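 active = inhibition over a set limit, the all-compound mean plus 3 SD, in both replicate runs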;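 also: 0% = DMSO wells with no growth and 100% = 10 µM 1-NA-PP1 with full growth; RAM network block rescues cells from 5-FOA so hits raise OD615 growth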); details: S. cerevisiae dse1pr::URA3 5-FOA growth, OD615, 2 d; at 10 µM; stronger effect = higher value; strain carries analog-sensitive mutant Cbk1 kinase
[14] = RAM signaling pathway blockade in yeast – S. cerevisiae, Pdr1DBD-CYC8 efflux-inhibited sensitized strain, primary screen (AID 1298;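 active = RAM network inhibition above 8.4% in each of two replicates, 3 SD over the compound average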;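 also: 0% = DMSO untreated cells without growth and 100% = 10 µM 1-NA-PP1 full growth; higher means more yeast growth rescued from 5-FOA killing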); details: S. cerevisiae cbk1-as DSE1-URA3 strain, 5-FOA growth OD615, 2 d; at 50 µM; stronger effect = higher value
[15] = growth suppression of beta-catenin knockout HCT116, pilot screen, human colon tumor cells (AID 823;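 active = cell viability at or below a set limit in both duplicate runs, the limit being the all-compound median minus 4 SD, cut at about 23% in these data, passing the limit was not always enough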;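 also: 0% = wells killed by 20 µM Hyamine and 100% = untreated DMSO cell wells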); details: CellTiter-Glo, 60 h, at 10 µM, stronger effect = lower value
[16] = H69AR cells + 2 uM doxorubicin, measured here: viability with 2 uM doxorubicin, stronger effect = lower value
[17] = H69AR cells, compound alone cytotoxicity

## Cc1cc(N2CCOCC2)nc2ccc(NC(=O)C3CCC(C)CC3)cc12 (stereo not given)
[1]
  viability: 73.5%
[2]
  Her2 level: 110% (inactive)
[3]
  viability: 73.5% (inactive)
[4]
  viability: 62.5% (inactive)
[5]
  viability: 76.3% (inactive)
[6]; H69AR cells + 2 uM doxorubicin
  differential viability (reversal): -9.34% (inactive)
[6]; [16]
  viability: 85.7%
[6]; [17]
  viability: 76.3%
[7]
  inhibition: -0.27% (inactive)
[8]
  inhibition: -6.67% (inactive)
[9]
  growth inhibition: -11.1% (inactive)
[10]
  growth inhibition: 0.545% (inactive)
[11]
  viability increase: -4.21% (inactive)
[12]
  viability: 81% (inactive)
[13]
  inhibition: 1.95% (inactive)
[14]
  RAM network inhibition: 4.29% (inactive)

## Cc1noc(C)c1CSc1ccccc1C(=O)N1CCN(c2ccccc2)CC1
[1]
  viability: 87%
[2]
  Her2 level: 86% (inactive)
[3]
  viability: 87% (inactive)
[4]
  viability: 97.8% (inactive)
[5]
  viability: 82% (inactive)
[6]; H69AR cells + 2 uM doxorubicin
  differential viability (reversal): -6.2% (inactive)
[6]; [16]
  viability: 88.2%
[6]; [17]
  viability: 82%
[7]
  inhibition: -4.46% (inactive)
[8]
  inhibition: 5.57% (inactive)
[9]
  growth inhibition: -11.9% (inactive)
[10]
  growth inhibition: -20% (inactive)
[11]
  viability increase: -2.25% (inactive)
[12]
  viability: 72.3% (inactive)
[13]
  inhibition: 3.5% (inactive)
[14]
  RAM network inhibition: 4.4% (inactive)

## CCOc1ccc(-c2nnc3sc(-c4c(OC)cccc4OC)nn23)cc1
[1]
  viability: 126%
[2]
  Her2 level: 84% (inactive)
[3]
  viability: 126% (inactive)
[4]
  viability: 86.5% (inactive)
[5]
  viability: 86.2% (inactive)
[6]; H69AR cells + 2 uM doxorubicin
  differential viability (reversal): 1.34% (inactive)
[6]; [16]
  viability: 84.8%
[6]; [17]
  viability: 86.2%
[7]
  inhibition: -5.87% (inactive)
[8]
  inhibition: 10.5% (inactive)
[9]
  growth inhibition: -0.61% (inactive)
[10]
  growth inhibition: 8.15% (inactive)
[11]
  viability increase: -5.89% (inactive)
[12]
  viability: 71.3% (inactive)
[13]
  inhibition: 2.04% (inactive)
[14]
  RAM network inhibition: 4.81% (inactive)

## Cc1ccc(SCC(=O)NCCN2C(=O)CSC2=O)c(C)c1
[1]
  viability: 99.5%
[2]
  Her2 level: 110% (inactive)
[3]
  viability: 99.5% (inactive)
[4]
  viability: 92.3% (inactive)
[5]
  viability: 87.7% (inactive)
[6]; H69AR cells + 2 uM doxorubicin
  differential viability (reversal): -1.79% (inactive)
[6]; [16]
  viability: 89.5%
[6]; [17]
  viability: 87.7%
[7]
  inhibition: 0.52% (inactive)
[8]
  inhibition: -0.83% (inactive)
[9]
  growth inhibition: -14.8% (inactive)
[10]
  growth inhibition: -3.53% (inactive)
[11]
  viability increase: -0.38% (inactive)
[15]
  viability: 111% (inactive)
[13]
  inhibition: 1.09% (inactive)
[14]
  RAM network inhibition: 3.32% (inactive)

## COc1ccc(C2C(C(=O)N3CCCC3)c3cc(OC)c(OC)cc3C(=O)N2C)cc1 (stereo not given)
[1]
  viability: 88.5%
[2]
  Her2 level: 85.5% (inactive)
[3]
  viability: 88.5% (inactive)
[4]
  viability: 94.3% (inactive)
[5]
  viability: 102% (inactive)
[6]; H69AR cells + 2 uM doxorubicin
  differential viability (reversal): 0.95% (inactive)
[6]; [16]
  viability: 101%
[6]; [17]
  viability: 102%
[7]
  inhibition: -7.95% (inactive)
[8]
  inhibition: -0.63% (inactive)
[9]
  growth inhibition: -8.59% (inactive)
[10]
  growth inhibition: -0.445% (inactive)
[11]
  viability increase: -1.15% (inactive)
[12]
  viability: 92.8% (inactive)
[13]
  inhibition: 0.655% (inactive)
[14]
  RAM network inhibition: 5.28% (inactive)

## CCCCOC(=O)c1[nH]c2c(c1C)C(=O)CC(c1cc(OC)c(OC)c(OC)c1)C2 (stereo not given)
[1]
  viability: 89%
[2]
  Her2 level: 74.5% (inactive)
[3]
  viability: 89% (inactive)
[4]
  viability: 77.4% (inactive)
[5]
  viability: 72.4% (inactive)
[6]; H69AR cells + 2 uM doxorubicin
  differential viability (reversal): 0.9% (inactive)
[6]; [16]
  viability: 71.5%
[6]; [17]
  viability: 72.4%
[7]
  inhibition: 0.38% (inactive)
[8]
  inhibition: -3.33% (inactive)
[9]
  growth inhibition: -13% (inactive)
[10]
  growth inhibition: -18.8% (inactive)
[11]
  viability increase: 1.17% (inactive)
[12]
  viability: 56.6% (inactive)
[13]
  inhibition: 1.75% (inactive)
[14]
  RAM network inhibition: 3.15% (inactive)

## Cc1nc2ccc(Br)cn2c1NC(C)(C)C
[1]
  viability: 89.5%
[2]
  Her2 level: 103% (inactive)
[3]
  viability: 89.5% (inactive)
[4]
  viability: 101% (inactive)
[5]
  viability: 86.8% (inactive)
[6]; H69AR cells + 2 uM doxorubicin
  differential viability (reversal): 0.425% (inactive)
[6]; [16]
  viability: 86.3%
[6]; [17]
  viability: 86.8%
[7]
  inhibition: -6.58% (inactive)
[8]
  inhibition: -10.3% (inactive)
[9]
  growth inhibition: -13.4% (inactive)
[10]
  growth inhibition: 4.22% (inactive)
[11]
  viability increase: -2.98% (inactive)
[15]
  viability: 89.2% (inactive)
[13]
  inhibition: 1.55% (inactive)
[14]
  RAM network inhibition: 1.46% (inactive)

## O=C(c1ccco1)N1CCN(C(=O)c2sccc2-c2ccccc2)CC1
[1]
  viability: 93%
[2]
  Her2 level: 104% (inactive)
[3]
  viability: 93% (inactive)
[4]
  viability: 86.2% (inactive)
[5]
  viability: 83% (inactive)
[6]; H69AR cells + 2 uM doxorubicin
  differential viability (reversal): -6.79% (inactive)
[6]; [16]
  viability: 89.8%
[6]; [17]
  viability: 83%
[7]
  inhibition: 2.3% (inactive)
[8]
  inhibition: -4.92% (inactive)
[9]
  growth inhibition: -18.7% (inactive)
[10]
  growth inhibition: -9.14% (inactive)
[11]
  viability increase: -5.64% (inactive)
[15]
  viability: 94.6% (inactive)
[13]
  inhibition: 2.49% (inactive)
[14]
  RAM network inhibition: 4.79% (inactive)

## CC1(C)CC(=O)CC(C2(O)C(=O)N(Cc3ccccc3)c3ccccc32)O1 (stereo not given)
[1]
  viability: 99.5%
[2]
  Her2 level: 82.5% (inactive)
[3]
  viability: 99.5% (inactive)
[4]
  viability: 78.3% (inactive)
[5]
  viability: 44% (active)
[6]; H69AR cells + 2 uM doxorubicin
  differential viability (reversal): -12.7% (inactive)
[6]; [16]
  viability: 56.7%
[6]; [17]
  viability: 44%
[7]
  inhibition: 1.2% (inactive)
[8]
  inhibition: -4.75% (inactive)
[9]
  growth inhibition: -7.38% (inactive)
[10]
  growth inhibition: 4.87% (inactive)
[11]
  viability increase: -5.63% (inactive)
[12]
  viability: 44.2% (inactive)
[13]
  inhibition: 1.98% (inactive)
[14]
  RAM network inhibition: 1.36% (inactive)

## O=C1CCCC2=C1C(c1cccs1)n1nc(SCc3ccccc3F)nc1N2 (stereo not given)
[1]
  viability: 85%
[2]
  Her2 level: 99.5% (inactive)
[3]
  viability: 85% (inactive)
[4]
  viability: 65.5% (inactive)
[5]
  viability: 81.7% (inactive)
[6]; H69AR cells + 2 uM doxorubicin
  differential viability (reversal): 66.1% (active)
[6]; [16]
  viability: 15.6%
[6]; [17]
  viability: 81.7%
[7]
  inhibition: -0.27% (inactive)
[8]
  inhibition: 10.2% (inactive)
[9]
  growth inhibition: -6.56% (inactive)
[10]
  growth inhibition: -6.42% (inactive)
[11]
  viability increase: -5.19% (inactive)
[12]
  viability: 68.4% (inactive)
[13]
  inhibition: 1.23% (inactive)
[14]
  RAM network inhibition: 3.02% (inactive)
